Growth inhibition data for 21 compounds are collected here from PubChem BioAssay (NCI).

Compounds without any hit were thinned out: in the full panel of roughly 79,000, 15% have a hit. Values without a mark were called inactive. The source made the active and inactive calls. Rule as the data show it: active = growth inhibition above about 70%; inactive = the rest.

Experiment [1] can be described thus: NCI Yeast Anticancer Drug Screen. Data for the rad50 strain (AID 155).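 Also: 0% = growth of vehicle-only cultures of the same strain.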 To be noted: S. cerevisiae rad50 strain growth inhibition; at 50.0 µM; stronger effect = higher value. The method, boiled down:
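Inhibition values express reduced yeast growth in compound-treated cultures relative to vehicle-treated controls.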

The nature of experiment [2]: NCI Yeast Anticancer Drug Screen. Data for the mec2-1 strain (AID 157). To be noted: S. cerevisiae mec2-1 strain, at 50.0 µM, stronger effect = higher value. In short, it runs like this: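 mec2-1 yeast strain, carrying an alteration in DNA damage repair or cell cycle control, was exposed to compounds; growth inhibition was measured relative to vehicle-treated controls.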
Experiment [3] is described as follows: NCI Yeast Anticancer Drug Screen. Data for the sgs1 mgt1 strain (AID 161).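 Also: 0% = growth of cultures given vehicle only.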 To be noted: S. cerevisiae sgs1 mgt1 strain, at 50.0 µM, stronger effect = higher value. The method, boiled down: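 Percent growth inhibition was derived by comparing compound-exposed mutant yeast with vehicle-exposed cultures. The strain carries alterations in DNA damage repair.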
A short description of experiment [4]: NCI Yeast Anticancer Drug Screen. Data for the cln2 rad14 strain (AID 165).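 Also: 0% = growth equal to vehicle treated cultures.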 The following applies: S. cerevisiae cln2 rad14 strain, at 50.0 µM, stronger effect = higher value. In short, it runs like this:
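Yeast carrying cln2 and rad14 alterations (cell cycle control and DNA damage repair) were exposed to compounds. Growth inhibition was measured against vehicle-treated controls.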

Experiment [5] can be described thus: NCI Yeast Anticancer Drug Screen. Data for the bub3 strain (AID 167). The following applies: S. cerevisiae bub3 mutant strain, at 50.0 µM, stronger effect = higher value. In short, it runs like this: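 Steps: expose the mutant yeast strain to compound; grow alongside vehicle-treated cultures; measure growth; express inhibition against the vehicle cultures.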
Experiment [6] in a line: NCI Yeast Anticancer Drug Screen. Data for the mlh1 rad18 strain (AID 175). The following applies: S. cerevisiae mlh1 rad18 strain growth inhibition; at 50.0 µM; stronger effect = higher value. In short, it runs like this: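 Growth inhibition of the yeast strain was measured after compound exposure and expressed relative to vehicle-treated controls. The strain carries defined defects in DNA damage repair.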

Turning to `Cc1c(-c2ccccc2)nc(N(C)C)oc1=O`, the growth inhibition was 19% in experiment [1]; -5.05% in experiment [2]; -6.8% in experiment [3]; -9% in experiment [4]; -16.2% in experiment [5]; -7.8% in experiment [6].

For the compound `N#Cc1c(N)c(C(=O)O)nn(-c2cccc(C(F)(F)F)c2)c1=O`, the growth inhibition is -8.95% in experiment [1]; 1.7% in experiment [2]; 44% in experiment [3]; 10.8% in experiment [4]; -11.2% in experiment [5]; -15.9% in experiment [6].

On to `CCOC(=O)C(=O)C1CCCC1=O` (stereo unspecified), for which the growth inhibition was -6.9% in experiment [1]; -6.65% in experiment [2]; 2.25% in experiment [3]; -0.7% in experiment [4]; 1.7% in experiment [5]; -0.6% in experiment [6].

On to `CC1CC(C)(C)OC(C2CC=CCC2)O1` (stereo unspecified), for which the growth inhibition in experiment [1] was -12.7%; in experiment [2], -19.6%; in experiment [3] it was -13.8%; in experiment [4], -1.95%; in experiment [5] it was 2.35%; in experiment [6], 2.7%.

Turning to `CC(C)N1CN(C(C(=O)N[C@@H]2C(=O)N3C2SC(C)(C)C3C(=O)O)c2ccccc2)CSC1=S` (stereo partly specified), the growth inhibition was 48.8% in experiment [1]; -15.4% in experiment [2]; 3.85% in experiment [3]; -7.95% in experiment [4]; -9.85% in experiment [5]; -11.2% in experiment [6].

Consider `CC1(C)C2CC(NC(=O)c3ccc([N+](=O)[O-])cc3)C1C2` (stereo unspecified), for which the growth inhibition in experiment [1] is 18.6%; in experiment [2] it was 4.6%; in experiment [3], -1.5%; in experiment [4], -4.9%; in experiment [5], 3.25%; in experiment [6], 11.9%.

Regarding `CC(C)(C)OC(=O)N(CCCN)CCCCN(CCCN)C(=O)OC(C)(C)C`, the growth inhibition in experiment [1] is 8.45%; in experiment [2] it was -9.5%; in experiment [3] it was 5.25%; in experiment [4], 12.8%; in experiment [5], -5.55%; in experiment [6], -62%.

Take `COc1ccc(C)c2c1CCCC2`: the growth inhibition is -8.6% in experiment [1]; 9.75% in experiment [2]; -5.05% in experiment [3]; -60.2% in experiment [4]; -6.8% in experiment [5]; -14.5% in experiment [6].

For the compound `COc1ccc(C(c2ccccc2)c2ccc(OC)cc2)cc1`, the growth inhibition in experiment [1] is -7.95%; in experiment [2], -13%; in experiment [3], -12.9%; in experiment [4], -124%; in experiment [5] it was 37.7%; in experiment [6] it was 4.45%.

For `CSCCC(NC(C)=O)C(C)=O` (stereo unspecified), the growth inhibition is 5.75% in experiment [1]; -9.35% in experiment [2]; -3.55% in experiment [3]; -21.3% in experiment [4]; -7.15% in experiment [5]; 7.9% in experiment [6].

On to `C=C(CCC(Cl)C(COS(=O)(=O)c1ccc(C)cc1)OC(CCCO[Si](c1ccccc1)(c1ccccc1)C(C)(C)C)OCC)[Si](C)(C)C` (stereo unspecified), for which the growth inhibition in experiment [1] was 68.2%; in experiment [2] it was 65.7%; in experiment [3], 60.6%; in experiment [4] it was 69.1%; in experiment [5], 73% (active); in experiment [6], 58.4%.

With `Nc1nc(N)nc(CC(=O)O)n1`, the growth inhibition in experiment [1] is -16.5%; in experiment [2], -22.7%; in experiment [3], -57%; in experiment [4], -60.2%; in experiment [5], -14.7%; in experiment [6], -36.7%.

Take `O=S(=O)(OCCCCCCCCCCOS(=O)(=O)c1ccc(Cl)cc1)c1ccc(Cl)cc1`: the growth inhibition is -7.6% in experiment [1]; -3.6% in experiment [2]; -3.6% in experiment [3]; 8.6% in experiment [4]; -5.3% in experiment [5]; -4.55% in experiment [6].

In the case of `CN(C)/N=N/c1nc2c(c(=O)n(C)c(=O)n2C)n1C`, the growth inhibition in experiment [1] is -2.25%; in experiment [2], 20.2%; in experiment [3] it was -8.8%; in experiment [4], 5.05%; in experiment [5] it was -5.4%; in experiment [6], 15.7%.

Turning to `COc1ccc(C(C)c2cc3c(cc2OCC(=O)O)OCO3)cc1OC` (stereo unspecified), the growth inhibition in experiment [1] is -7.65%; in experiment [2], -10.2%; in experiment [3], -6.85%; in experiment [4] it was -4.8%; in experiment [5], -0.2%; in experiment [6], -3.2%.

As to `CC(C)(CO)[C@@H](O)C(=O)NCCC(=O)O`, the growth inhibition in experiment [1] is -27.5%; in experiment [2], -45.9%; in experiment [3], -10.2%; in experiment [4] it was 15.4%; in experiment [5], -27%; in experiment [6], -23.9%.

Take `COC(C)CC(=O)O` (stereo unspecified): the growth inhibition is -25.8% in experiment [1]; -28.2% in experiment [2]; -37.2% in experiment [3]; -24.5% in experiment [4]; -13.2% in experiment [5]; -4.9% in experiment [6].

Turning to `CCCCN1CSC(=S)N(CCCC)C1`, the growth inhibition is 39.5% in experiment [1]; 45.5% in experiment [2]; 59.2% in experiment [3]; -10.4% in experiment [4]; 51.4% in experiment [5]; 37% in experiment [6].

For `O=C(OCc1ccccc1)c1ccccc1O`, the growth inhibition is 39.1% in experiment [1]; 16.1% in experiment [2]; 46.1% in experiment [3]; -16.1% in experiment [4]; 22.8% in experiment [5]; 57.5% in experiment [6].

Consider `CCOC(=O)NC(NC(=O)OCC)c1ccc2c(c1)OCO2`, for which the growth inhibition was -38.5% in experiment [1]; 17.4% in experiment [2]; 17.1% in experiment [3]; -11.8% in experiment [4]; 5.75% in experiment [5]; 3.8% in experiment [6].

As to `O=S(/N=C/c1ccccc1)c1ccc(Cl)cc1` (stereo unspecified), the growth inhibition in experiment [1] is -7.6%; in experiment [2], 4.5%; in experiment [3], 12.4%; in experiment [4], 13.9%; in experiment [5], 9.4%; in experiment [6], 13%.
